NPSR antag: neuropeptide S receptor (human) antagonism, cAMP | Q6W5P4 | CHO-NPSR cells, cAMP TR-FRET, antagonist mode | Potency, µM (doses to about 38.3 µM), inactives show at the top dose activity change, negative = inhibition, actives largely listed as inhibitors | actives 1% (n = 220,000); note: % is set by controls: 0 for no effect and ±100 for the full control effect; nearly all actives have a fitted effect of over 50% in size
Target sequence (Q6W5P4 whole entry, looked up): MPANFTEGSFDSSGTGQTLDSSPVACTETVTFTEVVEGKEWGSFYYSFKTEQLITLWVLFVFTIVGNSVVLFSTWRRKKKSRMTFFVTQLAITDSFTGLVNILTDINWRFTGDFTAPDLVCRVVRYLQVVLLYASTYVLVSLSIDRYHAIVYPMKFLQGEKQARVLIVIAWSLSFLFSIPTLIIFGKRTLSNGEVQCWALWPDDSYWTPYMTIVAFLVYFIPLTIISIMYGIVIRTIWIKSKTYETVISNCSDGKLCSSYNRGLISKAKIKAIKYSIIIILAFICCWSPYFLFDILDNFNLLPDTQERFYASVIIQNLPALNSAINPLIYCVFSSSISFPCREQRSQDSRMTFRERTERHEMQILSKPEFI
Sfp PPTase inh: blocks B. subtilis Sfp PPTase activity | actives 3.5% (n = 310,000) | AID 1490 | Potency, µM, for inactives: largest response in the series, negative = inhibition, hits mostly inhibitors | Biochemical Sfp PPTase activity, qHTS;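 note: the enzyme is Sfp with the accession as filed and its product quenches rhodamine fluorescence; 0% = enzyme reaction without inhibitor and -100% = no enzyme wells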
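Compounds were incubated with enzyme (final 15 nM) for 15 min at room temperature before substrate addition started the reaction. Fluorescence at 525 nm excitation, 598 nm emission was recorded immediately and after 30 minutes.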
Epigenetic reg: epigenetic control regulation, reporter derepression. murine LDR cells, GFP reporter derepression, 30 h. Potency, µM (series often up to 53.9 µM), for the others: at the top dose GFP activation, usual class: activators. actives 0.2% (n = 280,000). AID 1865; note: % of control where 0% means no effect; nearly all actives have a fitted effect of over 60% in size
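Reporter derepression read as number of fluorescent GFP-positive objects, 20-120 um in size, counted by laser-scanning cytometer. Mouse LDR line with an epigenetically silenced CMV-GFP locus; compound incubation 30 h, 37 C.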
KAT2A inh: blocks human GCN5L2 histone acetyltransferase; GCN5L2 HAT assay, ThioGlo1 CoA-SH fluorescence; Potency, µM (doses to about 58.9 µM), for the others: at the highest dose activity change, negative = inhibition, hits mostly inhibitors; actives 0.21% (n = 390,000); AID 504327; note: % is set by controls: 0 for no effect and ±100 for the full control effect
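Titration-based screen in which CoA formation is detected via maleimide probe ThioGlo1 (50uM) turning fluorescent on thiol reaction; substrates H3(1-25) 75uM and acetyl-CoA 70uM, GCN5L2 20nM, 20 min incubation at room temperature.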
IMPase Li inh: cell-permeable IMPase inhibitors with lithium potentiation; CHO-M1 cells, IP1 TR-FRET (IP-One), carbachol + lithium; Potency, µM (series often up to 59.4 µM), without a hit: at the top dose activity, negative = IMPase inhibition, most hits filed as inhibitors; actives 0.35% (n = 210,000); AID 1457;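 note: IP1 builds up when IMPase is blocked and the TR-FRET signal falls; plate controls were basal vehicle for no effect and high inhibitor control for full effect; nearly all actives have a fitted effect of over 50% in size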
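Lithium-sensitised IP1 accumulation assay; M1-expressing CHO cells treated 30 min at 37C with compound. Competitive antibody detection by time-resolved FRET followed a 10 min room-temperature lysis step.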
KDM4E inh: blocks human JMJD2E demethylase activity; B2RXH2; JMJD2E catalytic domain, FDH-coupled NADH fluorescence (FDH is formaldehyde dehydrogenase); Potency, µM (highest dose often 57.1 µM), for inactives: top-dose activity change, negative = inhibition, usual class: inhibitors; actives 1.6% (n = 230,000); AID 2147; active = well fitted inhibition curve with a large enough effect, not every such curve was filed as active; inconclusive = small, poorly fitted or top-dose-only effect, or another doubt; inactive = no such curve, though single readings can be large or run the other way;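 note: 0% = wells with enzyme and -100% = buffer wells without enzyme; nearly all actives have a fitted effect of over 50% in size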
Target sequence (B2RXH2 1-337 limits assumed): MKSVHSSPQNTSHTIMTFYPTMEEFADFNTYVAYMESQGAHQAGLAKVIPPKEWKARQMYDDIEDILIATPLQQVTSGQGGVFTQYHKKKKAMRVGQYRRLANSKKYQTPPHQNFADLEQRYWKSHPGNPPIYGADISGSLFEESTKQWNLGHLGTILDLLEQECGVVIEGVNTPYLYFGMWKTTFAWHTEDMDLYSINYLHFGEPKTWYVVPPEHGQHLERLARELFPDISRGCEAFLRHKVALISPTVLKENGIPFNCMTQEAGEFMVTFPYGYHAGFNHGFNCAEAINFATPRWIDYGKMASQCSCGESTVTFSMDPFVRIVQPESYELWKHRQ
* hit, by the source's call; [ ] = remark or other dose. Compounds with a hit are over-represented: about 3.6% of the library has one in this group of screens. Unless noted, calls come from the whole dose curve; as a rule, active = well fitted curve in the direction sought with a large enough effect; inconclusive = small, poorly fitted or top-dose-only effect, or another doubt; inactive = no such curve, though single readings can be large; an effect the other way counts as inactive or inconclusive. Potency is the fitted concentration of half-maximal effect.

How did CC(C)n1c(=S)[nH]c2scc(-c3cccs3)c2c1=O do in these assays?
NPSR antag: 19.4%; Sfp PPTase inh: 39.8µM*; Epigenetic reg: -2.4%; KAT2A inh: 17.8µM*; KDM4E inh: -19.9%

Results for COc1ccc(OC)c(/C=C/C(=O)NC2=NCCS2)c1 ?
NPSR antag: -5.8%; Sfp PPTase inh: 12.6%; Epigenetic reg: -10.1%; KAT2A inh: 5.1%; IMPase Li inh: 11.2µM*; KDM4E inh: inconclusive

What do the screens show for `O=C(Nc1ncc2c(n1)CC(c1ccco1)CC2=O)c1ccco1` (stereo unspecified)?
NPSR antag: -0.6%; Sfp PPTase inh: 31.6µM*; Epigenetic reg: -1.7%; KAT2A inh: -3.9%; KDM4E inh: -9.8%

What do the screens show for `O=[N+]([O-])c1cccc(S(=O)(=O)NCCNS(=O)(=O)c2cccc([N+](=O)[O-])c2)c1`?
Sfp PPTase inh: 10.2%; KAT2A inh: 2.1%

Results for CCOc1cccc2sc(N(CCCN(C)C)C(=O)c3ccc(S(=O)(=O)N4CCc5ccccc5C4)cc3)nc12 ?
Sfp PPTase inh: -29.1%; KAT2A inh: 0.7%

How did COc1ccc(C2(CNC(=O)/C=C/c3ccco3)CCCC2)cc1OC do in these assays?
NPSR antag: -11.9%[46.1 µM]; Sfp PPTase inh: 22.4µM*; Epigenetic reg: 1.2%; KAT2A inh: inconclusive; IMPase Li inh: -1.9%[38.3 µM]; KDM4E inh: inconclusive

How did COc1ccc([C@H]2[C@H](C(=O)OC(C)(C)C)N3N=Cc4ccccc4C3C23C(=O)c2ccccc2C3=O)c(OC)c1 (stereo partly specified) do in these assays?
NPSR antag: -21.1%; Sfp PPTase inh: -9.2%; Epigenetic reg: -1.9%; KAT2A inh: -6.8%; IMPase Li inh: 4.6%; KDM4E inh: -24.8%

Results for Cc1cccc2cc(C(c3nnnn3CC3CCCO3)N3CCCc4ccccc43)c(=O)[nH]c12 (stereo unspecified) ?
NPSR antag: -27.5%[46.1 µM]; Sfp PPTase inh: 15.0%; Epigenetic reg: -5.6%; KAT2A inh: -4.3%; IMPase Li inh: -2.2%[38.3 µM]; KDM4E inh: -3.5%

What do the screens show for `CCCc1ccc(O)c(N=Cc2cc(Br)cc(OCC)c2O)c1`?
NPSR antag: -32.3%; Sfp PPTase inh: -13.3%; Epigenetic reg: -1.2%; KAT2A inh: -3.4%; IMPase Li inh: 22.7%; KDM4E inh: 15.8µM*

Results for O=C(O)c1cc(-c2ccc(/C=c3\sc4nc5ccc(Br)cc5n4c3=O)o2)ccc1Cl ?
Sfp PPTase inh: 56.2µM*; KAT2A inh: -5.6%

What do the screens show for `N#C/C(=C\c1ccc(N2CCOCC2)o1)C(=O)NCC1CCCO1` (stereo unspecified)?
NPSR antag: 24.2%; Sfp PPTase inh: -1.1%; Epigenetic reg: 1.1%; KAT2A inh: -8.5%; IMPase Li inh: 9.3%; KDM4E inh: inconclusive

Results for Clc1ncnc2c1oc1ccccc12 ?
NPSR antag: -17.3%[46.1 µM]; Sfp PPTase inh: 14.4%; Epigenetic reg: -0.4%; KAT2A inh: -5.2%; IMPase Li inh: 29.6%[38.3 µM]; KDM4E inh: -16.5%

How did Cc1sc2nc(CSc3ccc([N+](=O)[O-])c(C(F)(F)F)c3)[nH]c(=O)c2c1C do in these assays?
NPSR antag: -25.4%; Sfp PPTase inh: 56.2µM*; Epigenetic reg: -1.3%; KAT2A inh: -24.5%; IMPase Li inh: -9.3%; KDM4E inh: -7.7%

What do the screens show for `CC[C@H](C)[C@H](NC(=O)[C@H](N)Cc1ccc(O)cc1)C(=O)N[C@@H](CC(N)=O)C(=O)N[C@@H](CC(C)C)C(=O)N[C@H](C(=O)N[C@@H](C(=O)N[C@@H](CCCN=C(N)N)C(=O)N[C@@H](CCC(N)=O)C(=O)N[C@@H](CCCN=C(N)N)C(=O)N[C@H](Cc1ccc(O)cc1)C(N)=O)[C@@H](C)O)[C@@H](C)CC`?
Sfp PPTase inh: -1.9%; KAT2A inh: 45.4%

What do the screens show for `Brc1ccc(-c2nc3ccccc3s2)s1`?
NPSR antag: 12.6µM*; Sfp PPTase inh: -3.3%; Epigenetic reg: -2.8%; KAT2A inh: -2.0%; IMPase Li inh: 11.2µM*; KDM4E inh: inconclusive

What do the screens show for `C/C(=N\NC(=O)c1ccc(-c2ccccc2)cc1)c1ccco1`?
Sfp PPTase inh: 13.8%; KAT2A inh: -0.6%

What do the screens show for `Cc1[nH]nc2c1C(c1ccc(O)cc1)C1=C(CC(C)(C)CC1=O)N2` (stereo unspecified)?
NPSR antag: 1.1%; Sfp PPTase inh: 14.8%; Epigenetic reg: -3.1%; KAT2A inh: -2.5%; IMPase Li inh: 3.6%; KDM4E inh: inconclusive

What do the screens show for `CC(=O)OC[C@H]1O[C@@H](O/N=C(\C)CCN2CCCc3nc(C)c(C)cc32)[C@H](OC(C)=O)[C@@H](OC(C)=O)[C@H]1OC(C)=O`?
Sfp PPTase inh: -4.2%; Epigenetic reg: 0.8%[10.1 µM]

What do the screens show for `CN(C)c1ccc(-c2nccc(NCc3cccs3)n2)cc1`?
Sfp PPTase inh: inconclusive; KAT2A inh: -20.7%; IMPase Li inh: -0.8%

How did C[C@@H]1C[C@](C)(C(=O)c2ccco2)C=C1c1ccco1 do in these assays?
Sfp PPTase inh: -5.5%; Epigenetic reg: 6.8%; IMPase Li inh: 0.2%; KDM4E inh: -9.2%

How did COc1cc(O)c(C(CCN2CCN(c3ccccc3)CC2)c2cc(OC)c(OC)c(OC)c2)c(OC)c1 (stereo unspecified) do in these assays?
NPSR antag: 5.01µM*; Sfp PPTase inh: -19.5%; Epigenetic reg: 1.1%; KAT2A inh: -15.1%; KDM4E inh: 14.9%

How did N#C/C(=C\c1ccc(N2CCOCC2)o1)C(=O)NCCc1ccccc1 do in these assays?
NPSR antag: -14.6%; Sfp PPTase inh: 5.3%; Epigenetic reg: -1.6%; KAT2A inh: 3.3%; IMPase Li inh: 13.0%; KDM4E inh: 39.8µM*

What do the screens show for `CCOC(=O)c1cnn(-c2ccc(C(F)(F)F)cn2)c1N`?
NPSR antag: -6.1%[46.1 µM]; Sfp PPTase inh: 2.0%; Epigenetic reg: -1.0%; KAT2A inh: -2.3%; IMPase Li inh: 29.3%[38.3 µM]; KDM4E inh: 4.8%

What do the screens show for `Nc1nnc(-c2ccco2)s1`?
NPSR antag: 0.9%[46.1 µM]; Sfp PPTase inh: 5.01µM*; Epigenetic reg: 2.9%; KAT2A inh: -8.9%; IMPase Li inh: 27.6%[38.3 µM]; KDM4E inh: -29.4%

How did CCOC(=O)c1ccc(N2CSC3=C(C#N)C(c4cccs4)CC(=O)N3C2)cc1 (stereo unspecified) do in these assays?
NPSR antag: -10.0%[46.1 µM]; Sfp PPTase inh: 11.2µM*; Epigenetic reg: 3.7%; KAT2A inh: inconclusive; IMPase Li inh: 7.9%[38.3 µM]; KDM4E inh: inconclusive

Results for COc1ccc(Br)cc1CNC(=O)Nc1cccs1 ?
NPSR antag: -13.4%[46.1 µM]; Sfp PPTase inh: 50.1µM*; Epigenetic reg: -1.0%; KAT2A inh: -0.4%; IMPase Li inh: 40.2%[38.3 µM]; KDM4E inh: -7.6%

How did CC(/C=N/n1c(-c2cc(C)[nH]n2)n[nH]c1=S)=C\c1ccco1 do in these assays?
NPSR antag: inconclusive; Sfp PPTase inh: 14.1µM*; Epigenetic reg: 0.0%; KAT2A inh: -22.2%; KDM4E inh: -18.7%

What do the screens show for `COc1ccc(NC(=O)C2CC(=O)N(c3ccccc3C)C2)c(OC)c1` (stereo unspecified)?
Sfp PPTase inh: inconclusive; KAT2A inh: -0.8%

What do the screens show for `CCOC(=O)c1ccc(NC(=O)c2cc3c(n(-c4ccc(C)cc4)c2=O)CC(C)(C)CC3=O)cc1`?
Epigenetic reg: 0.0%; KAT2A inh: -3.7%

What do the screens show for `Cc1ccc(-c2noc(CN(C3CCCCC3)S(=O)(=O)c3ccc(C)cc3)n2)cc1`?
Epigenetic reg: -1.0%; KAT2A inh: -10.7%
